Here are results for 96 compounds from PubChem BioAssay AID2314 (National Center for Advancing Translational Sciences (NCATS), 2010).

Molecules are shown by their SMILES. The campaign covered roughly 300,000 compounds. About 37,000 (12%) were called active. Many of the other results were omitted from the sample, so actives are more common in it than they were. A number with no mark means an inactive call. Rule as the data show it: active = max response mostly above about 13% (no sharp cut-off); inactive = mostly below about 14%.

The assay is described as follows: Cycloheximide Counterscreen for Small Molecule Inhibitors of Shiga Toxin. Also: read at 38.3 µM for the half of the compounds with a filed dose; 0% is about no effect. Particulars: cell reporter, cycloheximide protein synthesis inhibition counterscreen; hits give high values. A general note: Counterscreens check selectivity or assay interference.
In the case of `CC/C(=N\NC(=S)NC(C)C)c1ccc(OC(F)F)cc1`, the max response was 7.39%.
Regarding `CN(C)c1ccc(/C=N/Nc2cc(N3CCOCC3)nc(N3CCOCC3)n2)cc1`, the max response is -1.93%.
In the case of `O=C(O)C1CCC(CNS(=O)(=O)c2ccc(Br)cc2)CC1` (stereo unspecified), the max response is -3.43%.
As for `Cc1cccc(N(C(=O)c2sc(C)nc2C)C(C(=O)NCC2CCCO2)c2ccccc2)c1` (stereo unspecified), the max response was -2.65%.
For `CSCCC(NS(=O)(=O)c1ccccc1F)C(=O)N1CC=C(c2ccccc2)CC1` (stereo unspecified) the value was -2.39%; for `COc1ccc(-n2cnnc2SCC(=O)Nc2cccc([N+](=O)[O-])c2)cc1`, -4.87%.
The result for `Clc1ccccc1-c1cc(COc2ccc3ccccc3c2)no1` reads 6.98%; that for `CCCCCc1c(C)nc(N2CCN(Cc3ccc4c(c3)OCO4)CC2)[nH]c1=O`, -0.993%; that for `O=C(c1cc(-c2ccc(O)cc2)on1)N1CCOCC1`, 27.7% (active).
The result for `Cc1ccccc1-c1nc(CS(=O)(=O)CC(=O)NC(C)c2ccccc2)c(C)o1` (stereo unspecified) reads 1.09%; that for `COc1ccc(C(=O)CN(C(=O)c2ccc(Cl)cc2)N2C(=O)c3ccccc3C2=O)cc1`, -2.08%; that for `CCCn1c(C(O)c2cc(OC)ccc2OC)nc2ccccc21` (stereo unspecified), -2.36%.
For the compound `Cc1cc(C)cc(NC(=O)CSc2ccccc2)c1`, the max response was 18.6% (active).
As for `CCOc1ccc(N(CC(=O)NCC2CCCO2)S(=O)(=O)c2ccc(C)cc2)cc1` (stereo unspecified), the max response is 0.744%.
For `CCn1cc(C(=O)NCCO)c(=O)c2cc(F)c(N3CCN(C)CC3)cc21` the value was 1.78%; for `CC(=O)Nc1ccccc1C(=O)OCC(=O)c1cccc2ccccc12`, 7.37%.
The result for `Cc1ccc(CC2CC(=O)N(c3ccc4c(c3)OCCO4)C2=O)cc1` (stereo unspecified) reads 21.2%; that for `Cc1nn(C(C)C(=O)NCCC2=CCCCC2)c(=O)c2nn(-c3ccccc3)c(C)c12` (stereo unspecified), 12.2%; that for `O=C(CSc1ccc(/C=N/NC(=O)c2cccc(F)c2)o1)Nc1ccccc1`, 47.1% (active).
With `CCOC(=O)c1c(-c2ccc(-c3ccccc3)cc2)csc1NC(=O)CCC(=O)O`, the max response was -2.27%.
In the case of `O=C(CN1C(=O)C2C3C=CC(C3)C2C1=O)Nc1nc(-c2ccccn2)cs1` (stereo unspecified), the max response is -1.06%.
For `COc1ccc(-n2c(-c3ccc(OC)c(OC)c3)n[nH]c2=S)cc1` the value was -1.61%.
`CCOc1ccc2c(c1)C(c1ccc(C)cc1)=NNC(c1ccc(C)cc1)=N2`: the max response was 54.8% (active).
With `COc1ccc(OCCNS(=O)(=O)Cc2ccccc2)cc1`, the max response is -3.58%.
In the case of `O=c1[nH]c(=S)n(C2CC2)c(O)c1/C=N/N1CCOCC1`, the max response was -4.88%.
As to `CN(C)c1ccc(/C=C/C(=O)c2ccc(C(C)(C)C)cc2)cc1[N+](=O)[O-]`, the max response was 9.22%.
On to `Cc1cccc2c1cnn2C(=O)CCC(=O)NC1CCCCC1`, for which the max response is 4.44%.
With `COc1ccccc1C(=O)Nc1ccc(OCc2nnc3c4ccccc4c(C)nn23)cc1`, the max response is 1.98%.
`Cc1sc2ncn(CC(=O)NCCN(C)C)c(=O)c2c1S(=O)(=O)N1CCC(C)CC1`: the max response was 7.86%.
For the compound `COCCOC(=O)c1c(C)oc2cc(Br)c(OCC(N)=O)cc12`, the max response is -1.75%.
The result for `COc1ccccc1NC(=O)c1ccc2nc(N3C(=O)CCC3=O)sc2c1` reads 7.91%.
In the case of `O=C(C1CCC1)N1CCN(c2ccccc2)CC1`, the max response was -0.903%.
For `CCOC(=O)Nc1ccc2c(c1)N(C(=O)CCCl)c1ccccc1[S@]2=O` the value was 4.2%.
In the case of `CCc1ccccc1OCC(=O)Nc1ccc2c(c1)OCCO2`, the max response was 35.2% (active).
On to `CCOC(=O)NN1C(=O)c2ccccc2NC1c1ccccc1O` (stereo unspecified), for which the max response was -0.209%.
Regarding `Cc1ccn(CCC(=O)N2c3ccccc3CC2C)n1` (stereo unspecified), the max response was -3.05%.
As to `Cc1ccc(NC(=O)Nc2ccc3oc(C)nc3c2)cc1`, the max response was 53.3% (active).
`Cc1ccc2cc3cc(C(=O)N4CCCCCC4)oc3nc2c1`: the max response is 43.7% (active).
In the case of `Cc1ccc(Nc2nc(CSc3nnc(-c4ccncc4)n3-c3ccccc3C)cs2)cc1`, the max response was 6.52%.
The result for `COc1cc(C(=O)NC2CCN(Cc3ccccc3)CC2)cc(Cl)c1OC(C)C` reads -3.58%.
Regarding `COCCNC(=S)c1ccc(OC)cc1`, the max response is 5.78%.
Regarding `CN(CC(=O)Nc1cccc(F)c1)CC(=O)Nc1cccc([N+](=O)[O-])c1`, the max response is 13.6%.
Turning to `O=C(c1cc2nc(-c3ccccc3)cc(-c3ccccc3)n2n1)N1CCC2(CC1)OCCO2`, the max response is 3.88%.
As to `O=c1c2cc(-c3ccccc3)sc2nc2n1N=C(c1cccs1)CS2`, the max response was 57% (active).
For the compound `Cc1cc(C)c2c3c(sc2n1)C(c1ccccc1)C(C#N)=C(N)O3` (stereo unspecified), the max response is -1.32%.
`Cc1cc(C)nc(NNC2=CC(=O)CC(C)(C)C2)n1`: the max response was 2.37%.
As to `COc1cccc(N2CCN(c3ccc4nnc(CCC(=O)N5CCN(C)CC5)n4n3)CC2)c1`, the max response is -3.61%.
The result for `CC(NC(=O)COC(=O)c1ccc2c(c1)OCO2)c1ccccc1` (stereo unspecified) reads 7.94%.
Consider `CNC(=S)N/N=C/c1ccc(OCc2ccccc2)c(Br)c1`, for which the max response is -5.52%.
For the compound `COc1ccc(C=Nc2cccc3ncccc23)cc1`, the max response was 5.61%.
For `Cc1nc2ccccc2c(=O)n1Cc1ccc([N+](=O)[O-])cc1`, the max response is -1.56%.
Regarding `CCc1ccc(OCC(=O)NCC(c2ccc(Cl)cc2)N2CCCCC2)cc1` (stereo unspecified), the max response is -2.84%.
Take `COc1cccc(NC(=O)c2cc(S(=O)(=O)N3CCc4ccccc43)cn2C)c1`: the max response was -2.59%.
With `N#C/C(=C/c1ccc(N2CCCCC2)o1)C(=O)NCCc1c[nH]c2ccccc12`, the max response was -3.38%.
On to `CCC(=O)N1CCc2cc(S(=O)(=O)CCC(=O)N3CCN(c4ccccc4F)CC3)ccc21`, for which the max response is 2.85%.
`CSCCC(NC(=O)c1ccc(Cl)cc1Cl)C(=O)NNC(=O)c1csc(N2CCOCC2)n1` (stereo unspecified): the max response is 0.959%.
`CC(C)(C)NCc1cc(Br)ccc1OC1CCCC1`: the max response was -4.63%.
Take `CCOc1cc2[nH]c(=S)n(Cc3ccc(C(=O)N4CCN(C)CC4)cc3)c(=O)c2cc1OCC`: the max response was -1.74%.
In the case of `O=C(CN(C(=O)CCC(=O)Nc1nccs1)c1ccc(F)cc1)NCc1ccc2c(c1)OCO2`, the max response was -6.07%.
With `O=C(c1cn2ccccc2n1)N1CCc2c([nH]c3ccccc23)C1c1ccccn1` (stereo unspecified), the max response is 3.01%.
On to `CC1CCN(C(=S)NC(=O)c2ccccc2Br)CC1`, for which the max response is 3.84%.
The result for `CCc1ccc(OCC(O)CN2CCN(CCO)CC2)cc1` (stereo unspecified) reads -1.22%; that for `Cc1ccc(-c2nc(-c3ccncc3)no2)c(C)c1`, 43.8% (active).
For `Cc1nc(Nc2ccc3c(c2)OCCO3)c2nnn(Cc3ccccc3Cl)c2n1`, the max response was 83.5% (active).
For `Cc1ccc(CNC(=O)CCN2C(=O)[C@@H]3Cc4ccccc4CN3C2=O)cc1`, the max response is 4.73%.
For the compound `Cc1cc(C(=O)NNC(=O)CCC2CCCCC2)c(C)o1`, the max response was -7.16%.
Consider `O=C(O)c1ccc(N/N=C/c2ccc3ncccc3c2)cc1`, for which the max response was 40% (active).
The result for `O=C(Cn1ncc(N2CCCC2)c(Br)c1=O)c1ccc(Cl)cc1` reads 21.9% (active).
Consider `O=C(c1ccc(Cl)cc1)N1N=C(c2ccccn2)CC1(O)C(F)(F)F` (stereo unspecified), for which the max response is -0.573%.
As for `O=C(Nc1ccc2nc3n(c(=O)c2c1)CCCCC3)c1ccccc1Cl`, the max response is 23% (active).
For `COc1ccc(NC(=O)CC(NC(C)c2ccccc2)C(=O)O)cc1` (stereo unspecified), the max response was -3.91%.
For the compound `COc1ccc(-c2cc(C(=O)NCCCn3ccnc3)no2)cc1`, the max response is 19.9% (active).
Regarding `CC1CN(S(=O)(=O)c2ccc(C(=O)Nc3sccc3C(N)=O)cc2)CC(C)O1` (stereo unspecified), the max response was -0.296%.
For `CCN(/N=C/c1ccc(N(C)C)cc1)c1nc2ccccc2[nH]1` the value was 5.84%.
`COc1cc(/C=C2\SC(=O)NC2=O)ccc1OCc1ccc(Cl)nc1`: the max response is -3.18%.
In the case of `Cc1ccsc1C1C(C#N)=C(N)OC2=C1C(=O)CC(C)C2` (stereo unspecified), the max response is -3.34%.
Take `COc1ccc(NS(=O)(=O)c2cc(C(=O)Nc3ccccc3C(=O)O)ccc2C)cc1`: the max response is 1.17%.
In the case of `Cc1ccc(S(=O)(=O)c2ccc(Oc3ccccc3)cc2)cc1`, the max response is -0.97%.
In the case of `Cc1ccc(NS(=O)(=O)c2cc3c(cc2C)NC(=O)CO3)cc1`, the max response is -3.17%.
On to `O=C(Nc1cccc2cccnc12)c1cccc(Cl)c1`, for which the max response was 49.1% (active).
Regarding `O=[N+]([O-])c1cccc(C2=NCCS2)c1`, the max response was 7.65%.
For the compound `Cc1cccc(OCC(=O)Nc2ccc(NC(=O)c3ccco3)c(C)c2)c1`, the max response is 6.82%.
For `O=C(Nc1ccc2c(c1)OCCO2)c1ccncc1` the value was 33.1% (active).
Consider `O=c1c2cc(Br)ccc2nc(-c2cccc(Cl)c2)n1O`, for which the max response is -6.07%.
Regarding `CCN(CC)C(=O)CC1(c2ccccc2OC)CCOC(C(C)C)C1` (stereo unspecified), the max response was -2.61%.
For the compound `Cc1ccc(COc2ccc(/C=N/NC(=O)CN3CCCCC3)cc2)cc1`, the max response is 32.7% (active).
For `Cc1nnc2sc(-c3ccco3)nn12` the value was -2.36%; for `COc1ccc(-c2csc3ncnc(N4CCN(S(=O)(=O)c5ccccc5C#N)CC4)c23)cc1`, -2.23%.
As to `COc1ccc(CC(=O)Nc2ccc(C(=O)NC(C)(C)C)cc2)cc1`, the max response is 7.23%.
Consider `C(=N/Nc1cc(N2CCOCC2)nc(N2CCOCC2)n1)/c1ccccc1`, for which the max response is -4.51%.
`O=C(Cc1ccccc1F)NC1CCSc2ccccc21` (stereo unspecified): the max response is -2.13%.
The result for `Cc1cc(NC(=O)Nc2ccccc2[N+](=O)[O-])no1` reads 16.1% (active); that for `CN1c2ccc([N+](=O)[O-])cc2C(C)(C)C12C=Cc1cc(C(=O)O)ccc1O2` (stereo unspecified), -2.71%; that for `COc1ccccc1NC(=S)N1CCN(C(c2ccccc2)c2ccccc2)CC1`, -1.77%.
On to `CN(CC(=O)Nc1ccc(F)cc1)C(=O)c1ccc(-c2ccc(Cl)cc2)o1`, for which the max response is 10.2%.
The result for `CC(=O)Nc1cccc(-c2nc3ccccc3s2)c1C` reads 23.7% (active).
